VP16 counter: inhibits Gal4-VP16 luciferase reporter, ROR gamma counter-screen. Potency, µM (titrated, usually from 53.6 µM), inactives show top-dose activity, negative = inhibition, most hits filed as inhibitors. Drosophila S2 Gal4-VP16 UAS-luciferase, luminescence, 20 h. 3.5% of 310,000 active. AID 2546;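 also: Gal4-VP16 expression switched on by copper sulfate through the metallothionein promoter; potency is read from the fitted curve at half-maximal effect; nearly all actives have a fitted effect of over 50% in size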
Six1-Eya2 blk: Six1/Eya2 interaction inhibition; AlphaScreen GST-Six1/His-Eya2 binding, biochemical; hits give low values; activity change, % (test concentration not listed); 0.56% of 360,000 active; in the data active = activity change below about -65%; inconclusive = mostly about -30% to -63%
Target sequence (O00167 whole entry, looked up): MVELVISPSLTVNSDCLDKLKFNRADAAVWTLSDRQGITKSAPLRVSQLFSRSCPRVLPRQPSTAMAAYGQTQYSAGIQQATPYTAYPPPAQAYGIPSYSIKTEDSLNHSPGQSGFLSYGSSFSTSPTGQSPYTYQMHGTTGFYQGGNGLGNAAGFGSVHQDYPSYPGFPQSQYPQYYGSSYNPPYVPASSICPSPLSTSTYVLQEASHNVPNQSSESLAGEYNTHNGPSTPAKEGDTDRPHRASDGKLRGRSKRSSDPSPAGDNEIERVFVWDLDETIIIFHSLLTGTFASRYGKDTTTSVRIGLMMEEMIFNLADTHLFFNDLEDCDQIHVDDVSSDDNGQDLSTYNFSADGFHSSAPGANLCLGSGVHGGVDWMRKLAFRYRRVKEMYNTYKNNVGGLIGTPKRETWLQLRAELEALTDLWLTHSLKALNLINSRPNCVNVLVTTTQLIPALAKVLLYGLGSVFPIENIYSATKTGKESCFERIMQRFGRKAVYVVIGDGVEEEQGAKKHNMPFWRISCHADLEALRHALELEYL
Target sequence (Q15475 whole entry, looked up): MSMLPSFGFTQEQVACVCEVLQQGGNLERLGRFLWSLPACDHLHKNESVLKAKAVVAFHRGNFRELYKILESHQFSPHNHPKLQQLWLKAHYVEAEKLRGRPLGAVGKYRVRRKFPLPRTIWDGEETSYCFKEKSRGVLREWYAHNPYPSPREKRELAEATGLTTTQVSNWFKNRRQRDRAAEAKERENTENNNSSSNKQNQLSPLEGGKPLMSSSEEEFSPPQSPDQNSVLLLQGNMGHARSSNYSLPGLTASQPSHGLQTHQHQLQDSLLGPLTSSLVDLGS
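AlphaScreen luminescence read after one hour at 37 °C in darkness. Pin-transferred compounds met GST-Six1 and His-Eya2 protein (5X stock 250 nM/500 nM) plus glutathione donor and Ni-chelate acceptor beads (5X, 50 ug/mL).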
PKM2 activator: activators of human pyruvate kinase M2; P14618; purified PKM2, Kinase-Glo ATP luminescence, activation; response scale: 0% is enzyme alone, no compound; Potency, µM (top dose mostly 57.5 µM), for the others: at the highest dose activation, actives largely listed as activators; 0.34% of 260,000 active; also: potency is read from the fitted curve at half-maximal effect; nearly all actives have a fitted effect of over 55% in size
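hPK-M2, >95% pure; 0.1 mM ADP / 0.5 mM PEP final; imidazole pH7.2 buffer w/ 7 mM MgCl2, 50 mM KCl; 1 h RT; Kinase-Glo lum. Intermediate enzyme activity for dual inhibitor/activator qHTS.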
RORg inh: ROR gamma (mouse) transcription inhibition; P51450; Drosophila S2 Gal4-RORgamma UAS-luciferase reporter, 20 h; Potency, µM (highest dose often 53.6 µM), for inactives: top-dose activity change, negative = inhibition, usual class: inhibitors; 5.4% of 310,000 active; AID 2551; also: potency is read from the fitted curve at half-maximal effect; nearly all actives have a fitted effect of over 60% in size
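Stable Schneider cell line, Gal4 DNA-binding domain fused to ROR gamma, UAS-luciferase. Cmpd 1 hr RT → CuSO4 700 uM final → 20 hr RT → luciferase reagent 10 min → luminescence.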
CtBP-E1A inh: inhibitors of CtBP/E1A interaction | 0.49% of 340,000 active | AlphaScreen GST-E1A/His-CtBP binding, 1536-well; hits give low values | activity change, % (test concentration not listed); in the data active = activity change below about -65%; inconclusive = mostly about -30% to -63%
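In 5 uL wells, 23 nL compound meets equimolar GST-E1A and His-CtBP (5X stock 125 nM each) for 2 h, 37 °C. Beads (5X, 50 ug/mL) then 1 h, 37 °C, dark.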
Numbers without * were called inactive; ? = inconclusive; nt = not tested or not shown; [ ] = another dose, or the depositor's remark. An excerpt weighted towards active compounds, which were near 5.6% of everything screened. Unless noted, calls follow the shape of the dose curve; as a rule, active = well fitted curve in the direction sought with a large enough effect; inconclusive = small, poorly fitted or top-dose-only effect, or another doubt; inactive = no such curve, though single readings can be large; an effect the other way counts as inactive or inconclusive. % is scaled to controls: 0 for no effect and ±100 for the full control effect.

SMILES	VP16 counter	Six1-Eya2 blk	PKM2 activator	RORg inh	CtBP-E1A inh
CC[C@@H](C(=O)[C@@H](C)[C@@H](O)[C@H](C)[C@@H]1O[C@@H]([C@@H](CC)C(=O)O)CC[C@@H]1C)[C@H]1O[C@]2(C=C[C@@H](O)[C@]3(CC[C@@](C)([C@H]4CC[C@](O)(CC)[C@H](C)O4)O3)O2)[C@H](C)C[C@@H]1C	nt	5	nt	nt	0
COc1cccc(NC(=S)Nc2ccc(F)cc2)c1	?	-8	5%	16µM*	-4
O=C(N/N=C/c1ccccc1F)c1cccc(NC(=O)c2ccccc2Cl)c1	-4%	-12	6%	16%	-15
CCOc1ccc(NC(=S)NCCCN2CCN(c3ccc(OC)cc3)CC2)cc1	?	-12	-3%	5µM*	-15
O=C(N/N=C/c1cccnc1)c1cc(-c2ccc(Cl)cc2)nc2ccccc12	nt	-13	nt	nt	nt
Cc1ccc(N=C2NC(=O)CS2)cc1C	2%	3	-1%	-7%	nt
C=C1C(=O)OC2CC1C(OC(C)=O)CC(C)=CCCC(C)=CCC[C@@]2(C)O (stereo partly specified)	?	nt	nt	5.6µM*	nt
Cc1ccc(OCCn2c(NC(=O)c3ccco3)nc3ccccc32)cc1	2µM*	3	-2%	1.6µM*	-2
CC(=O)Nc1ccc(Nc2cc(C)nc3c(-c4ccccc4)cnn23)cc1	7.9µM*	16	2%	13µM*	18
CC(C)NC(=S)NC(=O)/C=C/c1ccc(F)cc1	7.1µM*	-1	0%	1.8µM*	3
O=C(CN1c2cccc3cccc(c23)S1(=O)=O)N1CCN(c2ccccc2)CC1	nt	1	nt	nt	-20
O=C(NNC(=S)NC(=O)c1ccco1)c1ccc(NC(=O)c2ccccc2)cc1	4%	-2	-4%	?	nt
O=C(O)COc1ccccc1C(Nc1ccccn1)c1cc(Cl)c2cccnc2c1O (stereo unspecified)	-2%	?	9%	?	-85*
CN(C)c1ccc(-c2cncnc2NCCN2CCOCC2)cc1	-15%	nt	nt	?	nt
Cc1ccnc(NC(=O)CCc2c[nH]c3ccccc23)c1	-2%	-23	2%	22%	-7
Cc1cccc(NC(=O)c2ccccc2NC(=O)c2ccccc2)n1	7%	1	nt	-1%	nt
CCc1ccc(N2CC(C(=O)Nc3cccc(S(=O)(=O)N4CCCC4)c3)CC2=O)cc1 (stereo unspecified)	nt	-7	nt	nt	6
CCCOc1cccc(C(=O)NC(=S)Nc2cccc(C(F)(F)F)c2)c1	?	3	-4%	10µM*	7
COC(=O)N/N=C/c1ccc(-c2cc(Cl)cc(Cl)c2)o1	-7%	-6	9%	19%	-1
Cc1nnc(NC(=O)c2ccc(S(=O)(=O)N3CCc4ccccc4C3)cc2)o1	5µM*	-10	5%	1.3µM*	-30
CCOc1cc(NC(=S)NCc2ccco2)c(OCC)cc1NC(C)=O	0%	-1	1%	-22%	6
CSCCC(C(=O)Nc1c(C)cccc1C)N1CCN(c2ccc(F)cc2)CC1 (stereo unspecified)	nt	-11	nt	nt	-5
CSc1ccc(CN2CCC2(C)C(=O)NCc2ccc3c(c2)OCO3)cc1 (stereo unspecified)	nt	-13	nt	nt	-10
Cc1ccc(C(=O)Nc2ncn[nH]2)cc1	13µM*	-13	1%[11.5 µM]	?	0
COc1ccc(NC(=O)c2ccc(-c3ccc(-c4noc(C)n4)cc3C)cc2)cc1N1CCN(C)CC1	32µM*	-5	nt	20µM*	-26
SMILES	VP16 counter	Six1-Eya2 blk	PKM2 activator	RORg inh	CtBP-E1A inh
COc1ccccc1NC(=S)N(Cc1ccccc1)Cc1cccs1	-11%[10 µM]	-3	-6%	0%	-7
Cc1ccc(C(=O)Oc2ccc([N+](=O)[O-])cc2)cc1S(=O)(=O)N1CCCCCC1	?	-85*	-3%	-12%	-4
CC(C)C[C@H](NC(=O)c1nc[nH]c1C(=O)N1CCC(C)CC1)C(=O)OC(C)(C)C	?	-4	-3%	16µM*	0
C=CCOc1cccc(C(=O)/C=C2/C(=O)Nc3ccccc32)c1	?	0	nt	13µM*	12
C/C(=N/NC(=O)c1ccccc1O)c1ccc(N2C(=O)C3CCCCC3C2=O)cc1 (stereo unspecified)	?	-8	5%	13µM*	-2
COCCNC(=S)N/N=C(\C)c1cccc(OC)c1	?	-2	5%	4µM*	2
C=CCc1ccc(OCCOc2ccc(/C=N/n3cnnc3)cc2OCC)c(OC)c1	?	-9	0%	16µM*	-3
Cc1ccc2nc(-c3ccc(NC(=O)C4CCCO4)cc3)[nH]c2c1 (stereo unspecified)	7.1µM*	-9	-5%	6.3µM*	-8
CC(=O)C(Sc1nc(N2CCOCC2)nc(N2CCOCC2)n1)C(=O)Nc1ccccc1 (stereo unspecified)	?	20	-3%	0.89µM*	28
Oc1c(Br)cc(Br)cc1C=NCc1ccc(F)cc1	?	-6	-3%	10µM*	7
Cc1sc2nc[nH]c(=O)c2c1-c1ccc(F)cc1	-2%	15	3%	0%	nt
COc1ccc(OC)c2c1C(=O)C(Cl)=C(Cl)C2=O	5µM*	-5	-4%	5µM*	1
CCOC(=O)Cn1nc(C)c(NC(=O)COc2ccc(OC)cc2)c1C	-11%	6	1%	-12%	4
CN(CC(=O)Nc1ccc(F)c(F)c1F)C(=O)C1CCCC1	nt	4	nt	nt	7
Cc1ccccc1NC(=S)N1CCN(c2ccccc2Cl)CC1	7.1µM*	-12	-6%	7.1µM*	-3
O=C(NC1CCCc2ccccc21)c1ccccc1 (stereo unspecified)	0%	19	6%	23%	-4
OC(c1cccc(F)c1)c1ncc(-c2ccc(C(F)(F)F)cc2)[nH]1 (stereo unspecified)	nt	-12	nt	nt	-8
Cc1ccc(Cl)cc1NC(=S)N1CCCCCC1	?	0	0%	10µM*	-2
COC(=O)c1ccc(C(=O)OC)c(NC(=S)N2CCC(N3CCCCC3)CC2)c1	-1%	3	10%	-19%	nt
Cc1ccc(CS/C(Nc2ccccc2C)=C(\C#N)C(N)=O)c(C)c1	-6%	-3	-12%	12%	0
Cc1cc(=O)oc2c(C(=O)/C=C/c3ccccc3)c(O)ccc12	-21%	8	0%	-1%	4
Cc1ccc(OCCCOc2cccc3cccnc23)cc1C	?	-3	2%	14µM*	3
CCOC(=O)c1c(NC(=O)CSc2nnc(-c3ccccc3)o2)sc(C(C)=O)c1C	3%	-2	-21%	-33%	0
S=c1[nH]c2ccc(Cl)cc2[nH]1	7%	0	5%	-3%	3
Cc1nc2ccccc2c(=O)n1/N=C/c1ccc(O)cc1O	-3%	-18	-6%	-30%	?
SMILES	VP16 counter	Six1-Eya2 blk	PKM2 activator	RORg inh	CtBP-E1A inh
Cc1cc(C)c(CC(=O)c2ccccc2)c(C)c1	nt	3	nt	nt	0
O=C(N/N=C/c1ccc([N+](=O)[O-])s1)C(O)c1ccccc1 (stereo unspecified)	?	7	13%	18%	-7
COc1ccc(N2CCN(C(=S)Nc3ccc(OC)cc3OC)CC2)cc1	2%	-4	8%	-11%[1.91 µM]	0
COc1ccc(-c2csc3[nH]c(=S)n(-c4ccccc4)c(=O)c23)cc1OC	3.2µM*	-2	0%	2.5µM*	1
COc1ccc2nc(N/C(N)=N/C(=S)Nc3cccc(C)c3)nc(C)c2c1	4.5µM*	-6	-4%	3.5µM*	-27
CN1C(=O)/C(=C/c2cc(C(C)(C)C)c(O)c(C(C)(C)C)c2)NC1=S	?	-1	10%	7.1µM*	-2

From PubChem
